Source: PubChem BioAssay (several laboratories)
BoNT A protease = inhibitors of Botulinum neurotoxin A light chain protease; multiplex microsphere protease substrate cleavage, flow cytometry; inhibition, % at 10 µM; AID 588499; actives 0.17% (n = 360,000)
Autofluor counter = flagged as autofluorescent in microsphere protease counterscreen | actives 3.1% (n = 360,000) | compound autofluorescence counterscreen, microsphere flow cytometry; hits give high values | fluorescence intensity (concentration not given with the values); in the data active = fluorescence intensity above about 16000; inconclusive = no clear call, values can overlap the other calls
Anthrax LF inh2 = blocks Bacillus anthracis lethal factor protease; P15917; multiplex microsphere protease cleavage assay, LF; inhibition, % at 10 µM; actives 0.12% (n = 360,000); AID 588501
MazF activator = increases E. coli MazEF RNase cleavage of RNA. P0AE70. FAM/BHQ RNA-DNA oligo cleavage fluorescence, 5 h. activation, % at 20 µM. actives 0.32% (n = 350,000); in the data active = activation above about 50%
Target sequence (P0AE70 whole entry, looked up): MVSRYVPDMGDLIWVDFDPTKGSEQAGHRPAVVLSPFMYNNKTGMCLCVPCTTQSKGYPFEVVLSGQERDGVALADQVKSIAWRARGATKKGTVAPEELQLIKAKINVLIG
BoNT-F LC inh = BoNT F light chain protease inhibition | Multiplex microsphere protease cleavage assay, flow cytometry | inhibition, % at 10 µM | actives 0.22% (n = 360,000) | AID 588497; in the data active = inhibition above about 35%, passing the limit was not always enough; inconclusive = no clear call, values can overlap the other calls
Hits are given with their value; n = inactive; u = inconclusive; x = not tested or not shown; ! = not confirmed by another sample. Only some compounds are listed: those with a hit (about 3.7% of all), similar ones and a draw of the others. Cut-off read from the data, not from the text of the source, unless noted: active = inhibition above about 30%; inconclusive = no clear call, values can overlap the other calls; inactive = below that.

SMILES | BoNT A protease | Autofluor counter | Anthrax LF inh2 | MazF activator | BoNT-F LC inh
CCOC(=O)c1cc(NC(=O)N(C(C)C)C(C)C)c(C)nc1C | n | 16634 | n | n | n
CC1=C(C(=O)Nc2ccccc2)C(c2ccc(C)o2)n2ncnc2N1 (configuration not stated) | n | n | n | n | n
CC(=NNC(=S)N1CCCCC1)c1ccccn1 | n | n | 87.1 | n | 73.2
CC(C)CCNC(=S)NC1CCCC1 | n | 20284 | n | n | n
O=c1cc(O)nc(SCc2ccccc2)n1-c1ccccc1 | n | 24058! | n | n | n
C=CCn1c(SC(C)C(=O)NCc2ccc3c(c2)OCO3)nc2scc(-c3ccccc3)c2c1=O (configuration not stated) | n | 16316 | n | n | n
c1ccc(Nc2nc(N3CCCCC3)nc(N3CCCCC3)n2)cc1 | n | n | n | n | n
CCc1cc(=O)oc2cc(C)c(CN3CCCCC3)c(O)c12 | x | x | x | n | x
O=C(COC(=O)CNC(=O)C12CC3CC(CC(C3)C1)C2)Nc1ccccc1 | u | 19773 | n | n | n
COc1ccccc1OCCNC(=O)c1cc(F)c(F)cc1Cl | n | n | n | n | n
CC(=O)Nc1nonc1NC(=O)CSc1nc2ccccc2o1 | n | 22359 | n | n | n
COc1ccccc1C(=O)Nc1c(C)n(C)n(-c2ccccc2)c1=O | n | 22949 | n | n | n
Cc1nc2ccc(C(=O)Nc3cccc(OCC(=O)N(C)C)c3)cn2c1N(C)CC1CCCCC1 | n | n | n | x | n
Cc1ccccc1NC(=O)Nc1c(C)n(C)n(-c2ccccc2)c1=O | n | n | n | n | n
COc1ccccc1N1CCN(C(=O)c2cc(-c3ccc(C)cc3)on2)CC1 | n | n | n | n | n
O=C(CCCSc1nc2ccccc2[nH]1)N1CCN(c2ccccc2)CC1 | n | 20365 | n | n | n
COc1ccc(C2N(S(=O)(=O)c3ccccc3)CCN2S(=O)(=O)c2ccc(C)cc2)cc1 (configuration not stated) | n | 17266 | n | n | n
CSc1nc(N)nc2c1ncn2CC(=O)NCCNc1ccc([N+](=O)[O-])cn1 | n | n | n | n | n
O=C1c2cccnc2C(=O)N1Cc1ccc(F)cc1 | n | 21659 | n | n | n
Cc1ccc(/C=C2\CCC3=C2OC(N)=C(C#N)C3c2ccc(C)cc2)cc1 (configuration not stated) | n | n | n | n | 42
CCOc1ccccc1NC(=S)NCc1ccco1 | n | 22578 | n | n | n
COc1ccc(-c2cc(C3CCN(c4ccc(C(C)=O)cc4[N+](=O)[O-])CC3)[nH]n2)cc1 | n | n | n | n | n
O=C(OCC1OC(n2cnc3c(N(C(=O)c4ccccc4)C(=O)c4ccccc4)ncnc32)C(O)C1F)c1ccccc1 (configuration not stated) | n | 24792 | n | n | n
COCCCNC(=O)CSc1nc2ccccc2c(=O)n1CCCN1CCCCC1 | n | n | n | n | n
CCC(C)Nc1nc(-c2cccc(OC)c2O)nc2ccccc12 (configuration not stated) | n | n | n | n | u
SMILES | BoNT A protease | Autofluor counter | Anthrax LF inh2 | MazF activator | BoNT-F LC inh
CCCCN1C(=O)C(CC(=O)NC2CCCC2)CC(C(=O)N2CCOCC2)=C1C (configuration not stated) | n | n | n | n | n
CC(C)Cn1c(SCc2nc3ccccc3c(=O)[nH]2)nc2ccccc2c1=O | n | 19467 | n | n | n
CC(C)(C)NC(=S)Nc1ccc(Br)cc1 | n | 22615 | n | n | n
CCOc1ccccc1CNC(=O)C1CCC(=O)N1C(C)C (configuration not stated) | n | 22457 | n | n | n
Cc1nnc(NC(=O)CCSc2ccccc2)s1 | n | 16606 | n | n | n
Cc1cc[n+]2c3c(cccc13)CCC2 | n | 20480 | n | n | n
CN(C)c1ccc(-c2nnn(CC(=O)Nc3ccccc3N3CCOCC3)n2)cc1 | n | n | n | n | n
O=C(O)c1ccc(S(=O)(=O)N2CCC(c3nc(-c4ccccc4Cl)no3)CC2)cc1 | u | 23179 | n | n | n
COc1ccc(NC(=O)C2(C)CCN2CCc2ccccc2)cc1OC (configuration not stated) | n | n | n | x | n
Cc1ccc2cc(-c3noc(C4CCCCC4)n3)c(=O)[nH]c2c1 | n | n | n | n | n
CNc1nnc(SCC(=O)N2c3ccccc3NC(=O)CC2C)s1 (configuration not stated) | n | n | n | n | n
COc1ccc(Oc2nc3ccccc3n3cccc23)cc1 | n | n | n | n | n
O=C(NCc1ccc(F)cc1)C1C2C=CC3(CN(Cc4cccnc4)C(=O)C13)O2 (configuration not stated) | n | n | n | n | n
CCCCn1nnnc1C1(C)CCC(=O)N1CCOC (configuration not stated) | n | n | n | x | n
COc1cccc(C(=O)NC2CCSC2=O)c1 (configuration not stated) | n | 19865 | n | n | n
O=C(NNC(=O)c1ccccc1Cl)c1ccc(-n2cncn2)c([N+](=O)[O-])c1 | n | n | n | n | n
O=C(NCc1ccc(Cl)cc1)N1CCN(C(=O)c2ccccc2)CC1 | n | n | n | n | n
CCOc1ccc(CCNC(=O)COC(=O)c2ccccc2O)cc1OCC | n | n | n | n | n
CCOC(=O)C1=C(C)N(CC(C)C)C(=O)/C1=C\c1cccs1 | n | n | n | 59 | u
Cc1cccc2cc(CN(Cc3ccco3)C(=O)c3ccncc3)c(=O)[nH]c12 | x | x | x | n | x
Cc1nnc(SCc2ccccc2F)n1NCc1cccs1 | n | 22098 | n | n | n
Cn1nc(C(C)(C)C)cc1C(=O)NCc1ccc(N2CCCC2=O)cc1 | u | 23561 | n | n | n
O=C1C(Cl)=C(N2CCOCC2)C(=O)N1c1ccc(Br)cc1 | n | n | 30.4 | n | n
CCOc1cc(C2C(C(=O)N3CCCCC3)=C(C)NC3=C2C(=O)CCC3)cc(Br)c1O (configuration not stated) | n | 24537 | n | n | n
O=C(NC1(C(F)(F)F)C(=O)Nc2c1c(=O)[nH]c(=O)n2Cc1ccccc1)c1ccco1 (configuration not stated) | n | 22776 | n | n | n
SMILES | BoNT A protease | Autofluor counter | Anthrax LF inh2 | MazF activator | BoNT-F LC inh
O=C(NCCCCNC(=O)c1ccc(Br)s1)c1ccc(Br)s1 | u | 20047 | n | n | n
Clc1ccc(OCc2nnc(-c3ccccc3Br)o2)cc1 | n | 16365 | n | n | n
Cc1[nH]c2ccccc2c1/C=C(\C#N)S(=O)(=O)c1ccccc1 | n | 20697 | n | n | n
O=C(Nc1nc(-c2ccc3c(c2)OCCO3)cs1)c1ccco1 | n | n | n | x | n
O=C(NCC(F)(F)F)Nc1ccccn1 | u | 19809 | n | n | n
Cc1nn(-c2ccccc2)c(C)c1C(=O)Nc1nnc(-c2ccco2)o1 | n | 20671 | n | n | n
C#CCN(C[C@@H]1[C@@H](OC(=O)Nc2c(C)noc2C)[C@@H](OC(=O)Nc2c(C)noc2C)Cn2c(=O)n(CCCCCC)c(=O)n21)S(=O)(=O)c1ccc(C)cc1 | n | n | n | n | n
